Targets with a hit are over-represented here; the source holds about 6,500 in all. About 2% of all pairs of compound and target were hits. A number with no mark means an inactive call.
compound: COC(=O)C#Cc1ccccc1 [methyl 3-phenylpropiolate]; assay: log2 ratio of iodoacetamide-alkyne labeling of the cysteine site, DMSO over compound (competition); higher = stronger covalent engagement of the cysteine by the compound, active = 1 or more; settings: 500 µM; treatment time 1 h; system: HEK293T cell lysate
Method in brief: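 HEK293T lysate at 2 mg/mL was treated with vehicle or electrophile (500 µM) for 1 h at ambient temperature, then labelled with iodoacetamide alkyne (1 h), clicked to sCIP-TMT reagents, pooled, digested with trypsin overnight at 37 °C, enriched on streptavidin and eluted with acid. Peptides were analysed by Orbitrap Eclipse LC-MS/MS with FAIMS and quantified in FragPipe, using duplicate channels and three replicates, with cysteines quantified in only one replicate excluded. The log2 competition ratio for each cysteine is the mean control-channel reporter intensity divided by the mean compound-channel reporter intensity.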

Chain of UniProt Q96ST3 (Q96ST3 whole entry): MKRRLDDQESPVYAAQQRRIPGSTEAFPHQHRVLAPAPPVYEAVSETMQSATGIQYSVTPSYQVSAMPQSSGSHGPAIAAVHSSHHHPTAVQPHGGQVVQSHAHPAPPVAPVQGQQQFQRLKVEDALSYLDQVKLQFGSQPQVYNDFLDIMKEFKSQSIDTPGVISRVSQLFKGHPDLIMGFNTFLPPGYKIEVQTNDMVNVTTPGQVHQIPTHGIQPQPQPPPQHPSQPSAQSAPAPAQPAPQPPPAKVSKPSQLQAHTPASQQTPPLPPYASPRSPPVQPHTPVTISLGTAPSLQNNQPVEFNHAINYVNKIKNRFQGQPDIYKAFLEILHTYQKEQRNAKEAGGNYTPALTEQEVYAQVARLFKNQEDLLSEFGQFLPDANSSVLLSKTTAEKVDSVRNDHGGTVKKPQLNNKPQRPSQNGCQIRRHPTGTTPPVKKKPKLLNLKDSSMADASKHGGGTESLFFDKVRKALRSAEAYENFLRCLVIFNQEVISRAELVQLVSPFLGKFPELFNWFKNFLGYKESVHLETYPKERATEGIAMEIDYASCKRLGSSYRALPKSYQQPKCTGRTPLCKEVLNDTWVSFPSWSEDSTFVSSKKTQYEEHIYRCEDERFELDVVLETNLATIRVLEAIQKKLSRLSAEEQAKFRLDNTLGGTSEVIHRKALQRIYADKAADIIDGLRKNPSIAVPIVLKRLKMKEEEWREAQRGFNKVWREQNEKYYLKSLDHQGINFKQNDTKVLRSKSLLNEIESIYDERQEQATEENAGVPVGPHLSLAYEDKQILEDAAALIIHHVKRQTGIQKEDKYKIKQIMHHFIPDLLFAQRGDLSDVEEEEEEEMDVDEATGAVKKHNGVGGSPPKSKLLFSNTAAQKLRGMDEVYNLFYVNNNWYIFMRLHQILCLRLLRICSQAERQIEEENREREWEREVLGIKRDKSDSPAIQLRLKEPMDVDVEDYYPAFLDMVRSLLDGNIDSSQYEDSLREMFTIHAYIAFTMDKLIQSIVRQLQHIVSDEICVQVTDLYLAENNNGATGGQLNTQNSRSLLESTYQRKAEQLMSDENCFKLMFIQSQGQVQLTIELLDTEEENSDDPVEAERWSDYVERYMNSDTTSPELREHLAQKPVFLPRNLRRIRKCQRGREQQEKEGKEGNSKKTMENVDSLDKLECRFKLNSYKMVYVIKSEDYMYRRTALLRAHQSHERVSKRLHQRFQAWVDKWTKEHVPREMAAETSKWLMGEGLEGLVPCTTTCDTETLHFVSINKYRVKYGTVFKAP
Chain of UniProt Q8IZV5 (Q8IZV5 whole entry): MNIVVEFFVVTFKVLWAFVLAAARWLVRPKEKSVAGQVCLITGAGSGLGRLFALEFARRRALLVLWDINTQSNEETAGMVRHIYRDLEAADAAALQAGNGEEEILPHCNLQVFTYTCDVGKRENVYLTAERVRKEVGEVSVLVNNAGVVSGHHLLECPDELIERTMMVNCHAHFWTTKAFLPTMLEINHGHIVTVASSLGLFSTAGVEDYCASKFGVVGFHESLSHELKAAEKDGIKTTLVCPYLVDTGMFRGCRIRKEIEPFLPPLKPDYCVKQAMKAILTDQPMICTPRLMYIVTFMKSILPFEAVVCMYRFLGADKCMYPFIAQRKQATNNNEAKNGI
Chain of UniProt Q8IZ69 (Q8IZ69 whole entry, looked up): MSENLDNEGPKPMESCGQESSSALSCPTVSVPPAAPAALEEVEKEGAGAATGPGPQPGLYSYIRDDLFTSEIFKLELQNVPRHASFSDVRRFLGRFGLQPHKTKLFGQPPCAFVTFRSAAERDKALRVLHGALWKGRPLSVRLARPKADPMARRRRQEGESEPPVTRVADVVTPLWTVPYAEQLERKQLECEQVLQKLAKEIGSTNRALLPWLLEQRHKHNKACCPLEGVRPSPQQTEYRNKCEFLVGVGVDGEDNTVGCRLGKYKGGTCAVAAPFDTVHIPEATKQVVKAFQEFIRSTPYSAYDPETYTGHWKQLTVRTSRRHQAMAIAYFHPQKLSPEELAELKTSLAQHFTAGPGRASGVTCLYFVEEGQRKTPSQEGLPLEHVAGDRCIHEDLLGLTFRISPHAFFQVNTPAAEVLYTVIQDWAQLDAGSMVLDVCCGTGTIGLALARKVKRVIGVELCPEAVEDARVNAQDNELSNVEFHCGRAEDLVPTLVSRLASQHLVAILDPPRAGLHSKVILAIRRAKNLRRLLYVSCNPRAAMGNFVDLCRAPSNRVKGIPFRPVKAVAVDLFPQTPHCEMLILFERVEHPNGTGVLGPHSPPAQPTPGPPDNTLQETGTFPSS
Chain of UniProt Q96CS3 (Q96CS3 whole entry, looked up): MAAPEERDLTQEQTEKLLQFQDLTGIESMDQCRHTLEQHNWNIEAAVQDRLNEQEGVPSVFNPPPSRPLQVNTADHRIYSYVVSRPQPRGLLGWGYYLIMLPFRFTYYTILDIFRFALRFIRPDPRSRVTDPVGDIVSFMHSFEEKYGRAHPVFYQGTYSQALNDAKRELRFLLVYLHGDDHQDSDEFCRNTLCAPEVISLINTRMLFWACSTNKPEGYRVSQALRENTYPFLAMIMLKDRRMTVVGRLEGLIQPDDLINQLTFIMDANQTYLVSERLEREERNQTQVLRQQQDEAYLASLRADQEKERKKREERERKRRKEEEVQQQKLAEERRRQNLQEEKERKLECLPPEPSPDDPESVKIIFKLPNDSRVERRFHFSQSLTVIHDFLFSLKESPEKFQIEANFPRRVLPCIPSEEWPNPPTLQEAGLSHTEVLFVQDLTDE
Chain of UniProt Q96HC4 (Q96HC4 whole entry, looked up): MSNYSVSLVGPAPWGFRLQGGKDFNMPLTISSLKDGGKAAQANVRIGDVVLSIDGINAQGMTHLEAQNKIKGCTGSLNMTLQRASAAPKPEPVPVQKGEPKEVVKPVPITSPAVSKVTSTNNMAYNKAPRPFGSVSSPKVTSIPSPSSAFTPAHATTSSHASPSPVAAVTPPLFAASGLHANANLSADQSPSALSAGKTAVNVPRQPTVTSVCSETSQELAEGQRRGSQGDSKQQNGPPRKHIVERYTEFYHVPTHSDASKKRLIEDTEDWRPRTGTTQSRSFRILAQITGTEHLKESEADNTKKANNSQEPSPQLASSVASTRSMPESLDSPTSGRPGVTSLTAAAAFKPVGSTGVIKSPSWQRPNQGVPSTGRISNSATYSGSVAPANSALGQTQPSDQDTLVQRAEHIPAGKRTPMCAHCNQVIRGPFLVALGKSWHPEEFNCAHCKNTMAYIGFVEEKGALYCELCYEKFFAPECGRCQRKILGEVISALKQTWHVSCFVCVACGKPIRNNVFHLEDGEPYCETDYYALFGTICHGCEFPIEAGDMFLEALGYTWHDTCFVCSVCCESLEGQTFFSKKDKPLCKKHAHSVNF
Chain of UniProt Q6PCB5 (Q6PCB5 whole entry, looked up): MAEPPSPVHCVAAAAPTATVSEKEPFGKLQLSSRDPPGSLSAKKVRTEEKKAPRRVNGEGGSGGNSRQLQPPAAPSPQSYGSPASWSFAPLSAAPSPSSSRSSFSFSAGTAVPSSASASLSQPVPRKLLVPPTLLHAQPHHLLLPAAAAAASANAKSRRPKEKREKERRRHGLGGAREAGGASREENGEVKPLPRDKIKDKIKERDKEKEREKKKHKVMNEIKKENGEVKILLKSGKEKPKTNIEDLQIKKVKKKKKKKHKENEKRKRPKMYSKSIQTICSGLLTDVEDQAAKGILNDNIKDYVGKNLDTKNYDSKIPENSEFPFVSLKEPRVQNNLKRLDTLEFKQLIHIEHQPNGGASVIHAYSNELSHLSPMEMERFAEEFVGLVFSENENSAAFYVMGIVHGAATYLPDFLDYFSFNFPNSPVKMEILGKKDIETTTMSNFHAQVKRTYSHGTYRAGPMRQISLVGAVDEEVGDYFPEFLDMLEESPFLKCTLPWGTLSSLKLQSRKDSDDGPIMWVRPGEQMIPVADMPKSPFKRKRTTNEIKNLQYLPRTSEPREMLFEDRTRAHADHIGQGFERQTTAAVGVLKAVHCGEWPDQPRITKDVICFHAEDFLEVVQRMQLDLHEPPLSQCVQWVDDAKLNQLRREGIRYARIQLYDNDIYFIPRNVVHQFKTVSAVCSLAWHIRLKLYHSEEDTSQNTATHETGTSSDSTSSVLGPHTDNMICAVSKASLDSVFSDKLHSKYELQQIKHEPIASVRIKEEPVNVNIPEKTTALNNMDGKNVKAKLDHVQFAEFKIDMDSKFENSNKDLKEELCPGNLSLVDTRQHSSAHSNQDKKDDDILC
Chain of UniProt Q96BH1 (Q96BH1 whole entry): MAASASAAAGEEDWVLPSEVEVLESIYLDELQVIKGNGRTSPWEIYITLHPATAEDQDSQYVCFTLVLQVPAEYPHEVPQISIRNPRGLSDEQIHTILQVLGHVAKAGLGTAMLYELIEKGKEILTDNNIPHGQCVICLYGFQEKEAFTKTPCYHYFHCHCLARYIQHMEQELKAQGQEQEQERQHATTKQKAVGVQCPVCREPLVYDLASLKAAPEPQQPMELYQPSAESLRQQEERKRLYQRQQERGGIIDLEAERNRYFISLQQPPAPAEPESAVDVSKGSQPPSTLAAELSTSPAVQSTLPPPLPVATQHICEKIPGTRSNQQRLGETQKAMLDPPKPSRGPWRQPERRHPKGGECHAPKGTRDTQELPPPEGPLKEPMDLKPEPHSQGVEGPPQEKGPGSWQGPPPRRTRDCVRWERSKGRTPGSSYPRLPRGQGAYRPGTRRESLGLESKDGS
Chain of UniProt Q86W42 (Q86W42 whole entry, looked up): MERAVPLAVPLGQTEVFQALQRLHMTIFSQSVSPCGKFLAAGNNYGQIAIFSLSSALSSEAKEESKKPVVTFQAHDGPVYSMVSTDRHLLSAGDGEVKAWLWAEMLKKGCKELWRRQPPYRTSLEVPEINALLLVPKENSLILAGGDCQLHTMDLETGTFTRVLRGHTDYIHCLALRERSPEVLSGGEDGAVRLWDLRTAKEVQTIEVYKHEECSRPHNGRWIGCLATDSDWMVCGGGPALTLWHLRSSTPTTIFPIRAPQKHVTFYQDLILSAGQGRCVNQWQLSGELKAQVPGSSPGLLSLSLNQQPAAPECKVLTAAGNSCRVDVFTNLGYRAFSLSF

Target	log2 ratio of iodoacetamide-alkyne labeling
FIGNL1 C200 (UniProt Q6PIW4)	1.08 (active)
UniProt Q6PJG6_C720	0.324
DHX30 C461 (UniProt Q7L2E3)	0.193
UniProt Q9BSH4_C112	-0.152
DHX38 C27 (UniProt Q92620)	1.36 (active)
SIN3A C486 (UniProt Q96ST3)	-0.0562
USP9X C1061 (UniProt Q93008)	0.0678
PBK C112 (UniProt Q96KB5)	0.35
HIST2H3A C111 (UniProt Q71DI3)	0.0441
NCAPH2 C342 (UniProt Q6IBW4)	1.07 (active)
THOC6 C314 (UniProt Q86W42)	0.0566
ZNF746 C425 (UniProt Q6NUN9)	0.385
SLFN11 C126 (UniProt Q7Z7L1)	0.146
NAT14 C108 (UniProt Q8WUY8)	1.05 (active)
CAMSAP1 C1379 (UniProt Q5T5Y3)	1.45 (active)
USP28 C142 (UniProt Q96RU2)	1.47 (active)
SMAP2 C196 (UniProt Q8WU79)	0.318

Target	log2 ratio of iodoacetamide-alkyne labeling
KTN1 C1105 (UniProt Q86UP2)	0.28
UniProt Q7Z4H7_C885	0.286
UniProt Q6ZS17_C1137	0.0366
TET2 C332 (UniProt Q6N021)	0.594
DDX1 C110 (UniProt Q92499)	0.315
UniProt Q8WZA9_C504	0.0403
SLFN11 C6 (UniProt Q7Z7L1)	0.329
TRMT2A C463 (UniProt Q8IZ69)	1.1 (active)
RNF25 C360 (UniProt Q96BH1)	1.07 (active)
UniProt Q96BD8_C10	0.363
RDH10 C272 (UniProt Q8IZV5)	0.324
PDLIM5 C446 (UniProt Q96HC4)	0.0755
FAF2 C194 (UniProt Q96CS3)	0.689
PARK7 C53 (UniProt Q99497)	-0.0888
RSBN1L C280 (UniProt Q6PCB5)	0.649
UniProt Q8N1I0_C1723	1.34 (active)
TMEM192 C266 (UniProt Q8IY95)	0.418

— the supplement of paper PMC11006884
